The values below come from PubChem BioAssay (NCATS).

“And” between values parts separate entries of the source, which are not always exact repeats. Equal entries are not always repeated. Results filed as inconclusive are left out. The source made the active and inactive calls. Unless noted, calls come from the whole dose curve; as a rule, active = well fitted curve in the direction sought with a large enough effect; inconclusive = small, poorly fitted or top-dose-only effect, or another doubt; inactive = no such curve, though single readings can be large; an effect the other way counts as inactive or inconclusive.

The nature of assay [1]: Cell Viability - LYMP2-002 (AID 977).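 Note: plate controls were DMSO only for no effect and 92 µM tetraoctylammonium bromide for full effect.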 Particulars: LYMP2-002 lymphoblastoid cell viability, qHTS; series mostly up to 92.2 µM. A digest of the protocol: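 Luminescent ATP readout (CellTiter-Glo, 30 min room temperature) after 24 h compound exposure at 37 C of a human lymphoblastoid line, 2500 cells/well. AC50 values derived by standard Hill fitting of qHTS concentration-response data.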

Assay [2] in a line: Cell Viability - LYMP2-006 (AID 978). Note: % is set by controls: 0 for no effect and ±100 for the full control effect; nearly all actives have a fitted effect of over 60% in size. Particulars: LYMP2-006 lymphoblastoid cell viability, qHTS; series mostly up to 92.2 µM. The essentials: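 Potency values are Hill-fit AC50s for decreases in intracellular ATP (CellTiter-Glo luminescence). LYMP2-006 lymphoblastoid cells, 2500 per well, were exposed to compound in complete culture medium for 24 hr at 37 C.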
Background: In qHTS, concentration-response curves come from the screen itself.

Assay [3] in a line: Cell Viability - LYMP2-007 (AID 979).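 Note: cells exposed to compound for 24 h before reading; 0% = DMSO only and the negative end = 92 µM tetraoctylammonium bromide; nearly all actives have a fitted effect of over 60% in size.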 Particulars: LYMP2-007 lymphoblastoid cell viability; series mostly up to 92.2 µM. A digest of the protocol: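 Human lymphoblastoid LYMP2-007 cells (2500/well) preincubated 5 h at 37 C, then treated 24 h at 37 C in complete medium. Viability by CellTiter-Glo ATP luminescence after 30 min at room temperature; AC50 from Hill fits.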
The nature of assay [4]: Cell Viability - LYMP2-008 (AID 980). Note: % is set by controls: 0 for no effect and ±100 for the full control effect; nearly all actives have a fitted effect of over 60% in size. Particulars: LYMP2-008 lymphoblastoid cell viability, qHTS; series mostly up to 92.2 µM. The essentials:
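LYMP2-008 lymphoblastoid cells (2500/well) plated 5 h, then treated 24 h at 37 C in complete medium. Viability read as intracellular ATP by CellTiter-Glo luminescence after 30 min at room temperature; AC50 from Hill fits.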

Assay [5] can be described thus: Cell Viability - LYMP2-010 (AID 981). Note: % is set by controls: 0 for no effect and ±100 for the full control effect; nearly all actives have a fitted effect of over 55% in size. Particulars: LYMP2-010 lymphoblastoid cell viability, qHTS; series mostly up to 92.2 µM. A digest of the protocol: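 Human lymphoblastoid LYMP2-010 cells (2500/well) treated 24 h at 37 C in complete medium; viability read as intracellular ATP by CellTiter-Glo luminescence. AC50 from Hill fits of concentration-response data; tetraoctylammonium bromide positive control.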

Assay [6] is described as follows: Cell Viability - LYMP2-012 (AID 982).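 Note: cellular ATP by luciferase luminescence where a drop means cytotoxicity; cells exposed to compound for one day before reading; 0% = DMSO only and full loss = 92 µM tetraoctylammonium bromide; nearly all actives have a fitted effect of over 55% in size.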 Particulars: LYMP2-012 lymphoblastoid cell viability qHTS; series mostly up to 92.2 µM.
The nature of assay [7]: Cell Viability - LYMP2-014 (AID 983).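 Note: plate controls were DMSO only for no effect and 92 µM tetraoctylammonium bromide for full effect; nearly all actives have a fitted effect of over 50% in size.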 Particulars: LYMP2-014 lymphoblastoid cells, viability qHTS; series mostly up to 92.2 µM. A digest of the protocol: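 LYMP2-014 human lymphoblastoid cells, 2500/well, treated 24 h at 37 C in complete medium; viability by CellTiter-Glo ATP luminescence after 30 min at room temperature. AC50 from Hill fits of qHTS concentration-response; tetraoctylammonium bromide positive control.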

The nature of assay [8]: Cell Viability - LYMP2-016 (AID 984). Note: % is set by controls: 0 for no effect and ±100 for the full control effect; nearly all actives have a fitted effect of over 55% in size. Particulars: LYMP2-016 lymphoblastoid cell viability, qHTS; series mostly up to 92.2 µM. The essentials: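 Cytotoxicity was scored by luminescent ATP content (CellTiter-Glo) after 24 h compound exposure at 37 C of a human lymphoblastoid line at 2500 cells/well. Concentration-response data were fitted to the Hill equation for AC50.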
Assay [9] is described as follows: Cell Viability - LYMP2-018 (AID 985).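 Note: compound exposure lasted 24 hr at 37 °C; plate controls were DMSO only for no effect and tetraoctylammonium bromide at 92 µM for full effect; nearly all actives have a fitted effect of over 50% in size.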 Particulars: LYMP2-018 lymphoblastoid cells, viability (qHTS); series mostly up to 92.2 µM. The essentials: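 Human lymphoblastoid LYMP2-018 cells, 2500/well, settled 5 hr at 37 C then exposed to compound 24 hr at 37 C; intracellular ATP measured by CellTiter-Glo luminescence. AC50 from Hill-equation concentration-response fits.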

Assay [10] is described as follows: Cell Viability - LYMP2-020 (AID 986).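 Note: plate controls were DMSO only for no effect and tetraoctylammonium bromide at 92 µM for full effect; nearly all actives have a fitted effect of over 55% in size.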 Particulars: series mostly up to 92.2 µM. The essentials:
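Human lymphoblastoid LYMP2-020 cells (2500/well) preincubated 5 h at 37 C, then treated 24 h at 37 C. Viability measured as intracellular ATP by CellTiter-Glo luminescence after 30 min at room temperature; AC50 from Hill fits.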

The nature of assay [11]: Cell Viability - LYMP2-022 (AID 987). Particulars: LYMP2-022 lymphoblastoid cell viability; series mostly up to 92.2 µM. A digest of the protocol: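 LYMP2-022 lymphoblastoid cells (2500/well, complete medium) were treated with compounds for 24 hours at 37 C; intracellular ATP was then read by CellTiter-Glo luminescence after 30 min at room temperature. AC50 values were derived from Hill-equation fits.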

Assay [12] in a line: Cell Viability - LYMP2-024 (AID 988).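 Note: plate controls were DMSO only for no effect and 92 µM tetraoctylammonium bromide for full effect; nearly all actives have a fitted effect of over 60% in size.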 Particulars: LYMP2-024 lymphoblastoid cell viability; series mostly up to 92.2 µM. The essentials:
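Human lymphoblastoid LYMP2-024 cells (2500/well) rested 5 hr, then treated with compound for 24 hr at 37 C in complete medium. Viability was measured as intracellular ATP by CellTiter-Glo luminescence. AC50 values came from Hill-equation fits.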

Assay [13] can be described thus: Cell Viability - LYMP2-026 (AID 989). Note: % is set by controls: 0 for no effect and ±100 for the full control effect; nearly all actives have a fitted effect of over 50% in size. Particulars: LYMP2-026 lymphoblastoid cell viability, qHTS; series mostly up to 92.2 µM. A digest of the protocol:
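Human lymphoblastoid LYMP2-026 cells, 2500/well, exposed to compound 24 h at 37 C in complete medium. Viability as intracellular ATP by CellTiter-Glo luminescence; AC50 from Hill fits of qHTS concentration-response.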

A short description of assay [14]: Cell Viability - LYMP1-002 - Assay at 24 hr (AID 993). Note: % is set by controls: 0 for no effect and ±100 for the full control effect. Particulars: LYMP1-002 lymphoblastoid cells viability; series mostly up to 92.2 µM. The essentials: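 Human lymphoblastoid LYMP1-002 cells (2500/well) treated 24 h at 37 °C; viability as intracellular ATP by CellTiter-Glo luminescence. Tetraoctylammonium bromide as positive control; AC50 from Hill-equation fits of qHTS concentration-response.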

The nature of assay [15]: Cell Viability - LYMP1-002 - Assay at 40 hr (AID 994). Particulars: LYMP1-002 lymphoblastoid cell viability; series mostly up to 92.2 µM. A digest of the protocol: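 LYMP1-002 human lymphoblastoid cells (2500/well, complete medium) were treated with compounds for 40 hr at 37 C. Intracellular ATP was measured by CellTiter-Glo luminescence, and AC50 values came from Hill-equation fits of concentration-response data; tetraoctylammonium bromide was the positive control.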

Assay [16] in a line: qHTS Assay for Lipid Storage Modulators (AID 1519; calls by dose curve; for activity change, negative = inhibition: % is set by controls: 0 for no effect and ±100 for the full control effect). Particulars: Drosophila S3 cells, BODIPY lipid droplet/cell ratio, laser cytometry, cells loaded with oleic acid. The essentials:
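Cells seeded at 5,000 per well were treated with compounds over a concentration series and loaded with oleic acid (400 uM, as added). Lipid droplet fluorescence (488 nm excitation, 500-530 nm channel) was read by laser-scanning cytometry and normalized to 20 uM Triacsin C.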

The target in assay [17] is Alpha-galactosidase A (Homo sapiens) (UniProt P06280). In words: Counterscreen for Glucocerebrosidase Inhibitors: qHTS Assay for Human alpha-Galactosidase at pH 4.5 (AID 992). Note: 0% is about no effect. Particulars: purified enzyme, fluorogenic substrate; series mostly up to 76.9 µM. The essentials:
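Read-out is 4-methylumbelliferone fluorescence (365 nm excitation, 440 nm emission) after a pH 10 NaOH/glycine stop. Reactions held 2 nM enzyme and 80 uM substrate at pH 4.5 for 20 min at room temperature.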
For orientation: Counterscreens check selectivity or assay interference.

Assay [18] has as its target alpha-glucosidase (Oryza sativa, rice) (UniProt Q653V4). In words: Counterscreen for Glucocerebrosidase Inhibitors: qHTS Assay for Rice alpha-Glucosidase at pH 5.0 (AID 997).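 Note: 0% = full activity with enzyme and -100% = basal without enzyme.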 Particulars: rice alpha-glucosidase enzyme activity; series mostly up to 76.9 µM. The essentials:
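Rice alpha-glucosidase (4 nM final) with 400 uM 4-methylumbelliferyl-alpha-D-glucopyranoside in citrate buffer pH 5.0, 20 min at room temperature, stopped at pH 10; fluorescence 365/440 nm, compounds 0.7 nM–77 uM, AC50 from Hill fits.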

[19] abbreviates: measured here: cell count channel max response.
The mark [20] stands for this setting: measured here: lipid channel max response.

Chain of Alpha-galactosidase A (Homo sapiens) (P06280 whole entry, looked up): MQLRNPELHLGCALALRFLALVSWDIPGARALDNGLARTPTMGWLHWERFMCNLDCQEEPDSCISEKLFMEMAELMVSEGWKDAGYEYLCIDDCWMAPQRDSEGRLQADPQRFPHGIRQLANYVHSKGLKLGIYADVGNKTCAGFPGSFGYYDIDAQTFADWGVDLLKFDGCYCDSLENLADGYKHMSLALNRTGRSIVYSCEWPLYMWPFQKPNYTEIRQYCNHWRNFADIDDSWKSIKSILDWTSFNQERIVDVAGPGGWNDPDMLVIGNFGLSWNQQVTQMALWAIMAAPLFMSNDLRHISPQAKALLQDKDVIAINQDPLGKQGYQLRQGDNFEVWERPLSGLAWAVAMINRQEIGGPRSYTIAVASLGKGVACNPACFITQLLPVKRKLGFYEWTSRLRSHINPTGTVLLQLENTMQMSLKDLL

For the compound `CCCCC(CC)COC(=O)c1ccc(N(C)C)cc1` (stereo not drawn), the outcome in assay [1], in [2], in [3], in assay [4], in assay [5] and in assay [6] was inactive. Further, the compound was called inactive in assay [7], in assay [8], in assay [11], in [13] and in assay [14]. Moreover, the Potency result in assay [9], in assay [10], in [12] and in assay [15] was “inactive” throughout.
As to `CCCN(CCC)S(=O)(=O)c1ccc(C(=O)O)cc1`, the result in assay [1], in [2], in assay [3], in [4], in assay [5] and in [6] was inactive. Besides, the compound was classed as inactive in assay [7], in assay [8], in [11], in [13] and in assay [14]. Further, the Potency result in [9], in assay [10], in assay [12] and in [15] was “inactive” each time. The activity change, negative = inhibition in assay [16] (at 25.7 µM (top of the series)) is -2.1% (inactive); in assay [16] (at 57.5 µM (top of the series)), 1.2% (inactive). The max response in assay [16] (setting [19]) was 0.958% and 6.83%; in [16] (setting [20]) it was 0.939% and 10.4%.
For `CC(C)(C)NC[C@H](O)COc1nsnc1N1CCOCC1`, the result in assay [17] and in assay [18] was inactive. In addition, the activity change, negative = inhibition in assay [16] (at 25.7 µM (top of the series)) is -2.08% (inactive); in [16] (at 57.5 µM (top of the series)) it was 1.69% (inactive). Moreover, the max response in [16] (setting [19]) is 10% and 1.77%; in assay [16] (setting [20]), 6.06% and 5.65%.
With `O=C(O)c1ccc(S(=O)(=O)N(Cl)Cl)cc1`, the call in assay [1], in [2], in assay [3], in assay [4], in assay [5] and in [6] was inactive. In addition, the compound was classed as inactive in assay [7], in assay [8], in assay [11], in assay [13] and in [14]. In addition, the Potency result in assay [9], in assay [10], in [12] and in assay [15] was “inactive” throughout. Also, the activity change, negative = inhibition in [16] (at 57.5 µM (top of the series)) was 9.84% (inactive). Also, the max response was found to be 17.1% in assay [16] (setting [19]) and 34.6% in assay [16] (setting [20]).
With `CC(C)(C)NC[C@H](O)COc1cccc2c1CCCC2=O`, the activity change, negative = inhibition in assay [16] (at 25.7 µM (top of the series)) was -0.268% (inactive) and -1.87% (inactive). The max response in assay [16] (setting [19]) is -9.82% and 1.67%; in [16] (setting [20]), -10.4% and -0.857%.
For `COc1cc(NS(=O)(=O)c2ccc(N)cc2)ncn1`, the results for the activity change, negative = inhibition in assay [16] (at 25.7 µM (top of the series)) and in assay [16] (at 57.5 µM (top of the series)) were 1.08% (inactive) and 3.4% (inactive), respectively. For the same compound, the max response in assay [16] (setting [19]) is 0.606% and 6.05%; in assay [16] (setting [20]) it was 1.51% and 9.04%.
Take `C/C=C/c1ccc(O)c(OC)c1`: the compound was called inactive in [1], in [2], in assay [3], in assay [4], in assay [5] and in assay [6]. Also, the compound was classed as inactive in [7], in assay [8], in [11], in [13] and in assay [14]. The Potency result in assay [9], in assay [10], in [12] and in assay [15] was “inactive” each time.
With `CCOc1ccc(NC(C)=O)cc1`, the result in assay [1], in assay [2], in assay [3], in [4], in [5] and in assay [6] was inactive. Besides, the outcome in [7], in assay [8], in assay [11], in assay [13] and in assay [14] was inactive. Besides, the Potency entry in assay [9], in [10], in assay [12] and in [15] was “inactive” each time. Moreover, the activity change, negative = inhibition in [16] (at 25.7 µM (top of the series)) is -1.03% (inactive). Besides, the max response in assay [16] (setting [19]) was 1.01%; in assay [16] (setting [20]), -4.32%.
Regarding `CCOc1ccccc1C(N)=O`, the result in assay [1], in [2], in assay [3], in [4], in assay [5] and in [6] was inactive. The call in [7], in assay [8], in assay [11], in assay [13] and in [14] was inactive. The Potency entry in assay [9], in [10], in assay [12] and in assay [15] was “inactive” in each case.
